In the supplement of paper PMC3334620:
In all, about 33,000 sequences were measured (“E-score (-0.5 to 0.5)”: median about -0.017, highest 2% from about 0.3 on). This is one part of a sample in which the highest values are shown more often than they occur.

The sequences below were run against T1, Sut1 (UniProt P53032) (assay: PBM E-score (8-mer binding enrichment) (E-score (-0.5 to 0.5)); higher = stronger / more preferred TF binding). Conditions: protein concentration: 200 nM; construct: GST-full length.
T1 sequence: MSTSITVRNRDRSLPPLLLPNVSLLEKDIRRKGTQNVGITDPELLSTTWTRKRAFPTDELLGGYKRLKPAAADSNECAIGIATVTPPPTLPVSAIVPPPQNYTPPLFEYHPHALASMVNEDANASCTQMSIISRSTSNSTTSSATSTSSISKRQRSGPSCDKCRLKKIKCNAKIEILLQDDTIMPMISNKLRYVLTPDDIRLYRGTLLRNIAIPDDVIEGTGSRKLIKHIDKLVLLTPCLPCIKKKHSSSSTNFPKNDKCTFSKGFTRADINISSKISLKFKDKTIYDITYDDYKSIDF
Method: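 Universal 'all 10-mer' protein binding microarrays (Agilent AMADID 015681) probed with GST-tagged S. cerevisiae TFs (full-length or DBD) made by in vitro transcription/translation (PURExpress), about 100-200 nM. Bound TF was detected with fluorescent anti-GST. Each ungapped 8-mer (which stands for itself and its reverse complement) is scored by the PBM enrichment score (E-score), a modified Wilcoxon-Mann-Whitney statistic from -0.5 to +0.5, computed with the Universal PBM Analysis Suite. Scale: above 0.35 generally sequence-specific binding.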
In the case of CAGACGAC, the “PBM E-score” value is reported as -0.213. In the case of CATCTAAA, the “PBM E-score” value is reported as 0.0229. For CTACCAGC, the “PBM E-score” value was -0.212. With GCCCGCGA the “PBM E-score” value was -0.0595. For ATTATATA, the “PBM E-score” value was 0.337. In the case of GCCGAACA, the “PBM E-score” value is reported as 0.126. In the case of AATTCGGC, the “PBM E-score” value is reported as -0.0483. In the case of ACAACGGG, the “PBM E-score” value is reported as 0.0387. CGCCGTAG was tested, and the “PBM E-score” value was 0.0361. In the case of AGAGTAAG, the “PBM E-score” value is reported as 0.016. With CATACCTC the “PBM E-score” value was -0.0271. In the case of CACCGGCG, the “PBM E-score” value is reported as 0.117. For CCAGCTGG, the “PBM E-score” value was -0.188. In the case of TCGGATAA, the “PBM E-score” value is reported as 0.318. GTTTCCGA was tested, and the “PBM E-score” value was 0.332. CTCCGTGA was tested, and the “PBM E-score” value was 0.407. For AAATGATT, the “PBM E-score” value was 0.311. In the case of CTTTATTA, the “PBM E-score” value is reported as 0.261. For GTTCCGCA, the “PBM E-score” value was 0.0832. For TCGACAAA, the “PBM E-score” value was 0.213. With ATTAATTC the “PBM E-score” value was 0.298. With ACGTATTC the “PBM E-score” value was -0.0472. For CAGCGGGG, the “PBM E-score” value was -0.149. In the case of GTCGGAAC, the “PBM E-score” value is reported as 0.134. GCTTCGTA was tested, and the “PBM E-score” value was 0.0454. For CTTTCAAA, the “PBM E-score” value was 0.302. With AGGACCTA the “PBM E-score” value was -0.0435. GGGAGTAC was tested, and the “PBM E-score” value was -0.064. For AACTAATA, the “PBM E-score” value was 0.324. For ACCCCGGC, the “PBM E-score” value was 0.183. In the case of TAAGAATA, the “PBM E-score” value is reported as -0.086. In the case of CCCCAGGC, the “PBM E-score” value is reported as -0.303. CGACTTAA was tested, and the “PBM E-score” value was 0.00564. For ACATTGGC, the “PBM E-score” value was -0.21. For AGTCTCTG, the “PBM E-score” value was -0.12. With ACGGAGCG the “PBM E-score” value was 0.2. With GAAGCGAC the “PBM E-score” value was -0.0313. CGGATAAC was tested, and the “PBM E-score” value was 0.264. In the case of CATAATAA, the “PBM E-score” value is reported as 0.131. For CATGTATA, the “PBM E-score” value was 0.0763. GAAACGGA was tested, and the “PBM E-score” value was 0.284. In the case of GATACGGA, the “PBM E-score” value is reported as 0.364. TCACCGCA was tested, and the “PBM E-score” value was -0.0955. CAACGGAG was tested, and the “PBM E-score” value was 0.399. TCCGGTAA was tested, and the “PBM E-score” value was 0.384. For ACTCCTAT, the “PBM E-score” value was 0.0886. With CGGAGACC the “PBM E-score” value was 0.315. With TCTGATAA the “PBM E-score” value was -0.0508. For ATACTGGG, the “PBM E-score” value was -0.138. CCCCCGAA was tested, and the “PBM E-score” value was -0.0826. CCAAAAGG was tested, and the “PBM E-score” value was -0.0868. In the case of AAGCCTGA, the “PBM E-score” value is reported as -0.208. For AACAAATG, the “PBM E-score” value was 0.159. In the case of ACATCGGA, the “PBM E-score” value is reported as 0.351. AACTCCGC was tested, and the “PBM E-score” value was 0.492. For CTCTCACA, the “PBM E-score” value was 0.0236. ACTCGTCG was tested, and the “PBM E-score” value was -0.174. With CCGGAGAC the “PBM E-score” value was 0.328. With TGTCTGAA the “PBM E-score” value was 0.0592. For CTTCCATA, the “PBM E-score” value was 0.00613. GAATTATA was tested, and the “PBM E-score” value was 0.335. In the case of CCGCGGAC, the “PBM E-score” value is reported as 0.274. CTCTGTGA was tested, and the “PBM E-score” value was -0.105. For ACCTCAGC, the “PBM E-score” value was -0.106. In the case of ATCCGGTG, the “PBM E-score” value is reported as 0.0918. In the case of AAGAAAAT, the “PBM E-score” value is reported as 0.257. For CCGAGTAG, the “PBM E-score” value was 0.112. For CAACGGAC, the “PBM E-score” value was 0.291. GTTACACA was tested, and the “PBM E-score” value was -0.2. In the case of AGAATCCA, the “PBM E-score” value is reported as 0.00183. AAGCTCCT was tested, and the “PBM E-score” value was -0.112. In the case of CAATTCCG, the “PBM E-score” value is reported as 0.305. With GCAGCTCC the “PBM E-score” value was 0.00727. For AGAATCCG, the “PBM E-score” value was 0.00193. With CGAGTTAC the “PBM E-score” value was 0.0146. With GAACAGAC the “PBM E-score” value was 0.0707. In the case of CTACACAG, the “PBM E-score” value is reported as -0.108. In the case of TCAGGAGA, the “PBM E-score” value is reported as 0.0262. In the case of ATTCAGGA, the “PBM E-score” value is reported as 0.0993. In the case of GTCATACA, the “PBM E-score” value is reported as 0.226. In the case of CAAGGAGA, the “PBM E-score” value is reported as 0.0606. For CTCAGCTA, the “PBM E-score” value was -0.13. CAGCTGAA was tested, and the “PBM E-score” value was -0.109. CACTCCGC was tested, and the “PBM E-score” value was 0.367. With CTACGGAC the “PBM E-score” value was 0.169. With GAGTCCAC the “PBM E-score” value was -0.108. In the case of ATCCGAAC, the “PBM E-score” value is reported as 0.213. ATTCGTAC was tested, and the “PBM E-score” value was 0.154. For ACTCAATG, the “PBM E-score” value was 0.104. For ATCCGGAA, the “PBM E-score” value was 0.303. With AATCAAGA the “PBM E-score” value was 0.0025. In the case of ATCCGGCA, the “PBM E-score” value is reported as -0.166. In the case of CCCGGAGC, the “PBM E-score” value is reported as 0.406. In the case of CCTTCAGA, the “PBM E-score” value is reported as -0.0889. With GCCCATGA the “PBM E-score” value was -0.222. With AACAGAGA the “PBM E-score” value was -0.0653. With CCGGATAA the “PBM E-score” value was 0.285. For TCTCTAAA, the “PBM E-score” value was 0.107. In the case of ATATTATA, the “PBM E-score” value is reported as 0.249. In the case of AACTAGTC, the “PBM E-score” value is reported as 0.0497. With AAGGTCCA the “PBM E-score” value was -0.135. CCCTCAGA was tested, and the “PBM E-score” value was -0.309. With GTCTCGGA the “PBM E-score” value was 0.316. ACTAATCA was tested, and the “PBM E-score” value was 0.139. In the case of CGCCGGCC, the “PBM E-score” value is reported as -0.0583. In the case of CACGGAGC, the “PBM E-score” value is reported as 0.354. AAAACTTG was tested, and the “PBM E-score” value was 0.143. AAAAAAAC was tested, and the “PBM E-score” value was 0.159. With ATTACGGG the “PBM E-score” value was -0.0151. With ATTCGGCG the “PBM E-score” value was -0.0582. With CTCTCGCC the “PBM E-score” value was -0.182. CTGAGATC was tested, and the “PBM E-score” value was -0.209. With AGATGGTA the “PBM E-score” value was 0.0768. With ATGTTCGG the “PBM E-score” value was 0.181. With CACGTGCC the “PBM E-score” value was -0.186. In the case of ATATGCAC, the “PBM E-score” value is reported as 0.133. In the case of ATACGAGA, the “PBM E-score” value is reported as -0.0254. With CCACAAAA the “PBM E-score” value was 0.0574. For ATTGCGAC, the “PBM E-score” value was 0.0862. TAGTCGGA was tested, and the “PBM E-score” value was 0.317. In the case of ATACGGGC, the “PBM E-score” value is reported as -0.126. For AGTAATAC, the “PBM E-score” value was 0.133. With ATACCGGC the “PBM E-score” value was -0.0331. For CGGGCCCA, the “PBM E-score” value was -0.109. With GCTTTTTA the “PBM E-score” value was 0.161. For CTTCGCTA, the “PBM E-score” value was -0.0699. For ATTCTCCG, the “PBM E-score” value was 0.409. For AATAAATG, the “PBM E-score” value was 0.179. AGACTCCG was tested, and the “PBM E-score” value was 0.47. For CCCGTGCC, the “PBM E-score” value was -0.126. For AGCCGGTC, the “PBM E-score” value was -0.166. GCTTCGAC was tested, and the “PBM E-score” value was -0.218. For CGTCTGTC, the “PBM E-score” value was -0.213. With CAGTCCGC the “PBM E-score” value was 0.196. With GAGAATCA the “PBM E-score” value was 0.0959. For CCCCGTCC, the “PBM E-score” value was -0.194. In the case of GAAAGTCC, the “PBM E-score” value is reported as 0.326. In the case of ATTAACAC, the “PBM E-score” value is reported as 0.302. AATATATC was tested, and the “PBM E-score” value was 0.322. In the case of GGTCCGCA, the “PBM E-score” value is reported as 0.241. For CATTCCGA, the “PBM E-score” value was 0.25. CCCTGGGC was tested, and the “PBM E-score” value was -0.324. With CGTTGGCA the “PBM E-score” value was -0.0897. TAATCGAA was tested, and the “PBM E-score” value was 0.0525. ACCCCGGA was tested, and the “PBM E-score” value was 0.426. CACCGGTA was tested, and the “PBM E-score” value was -0.12. With GATAAAAA the “PBM E-score” value was 0.263. For AAATTATC, the “PBM E-score” value was 0.281. With GGTTCGGA the “PBM E-score” value was 0.423. With CCGACAAA the “PBM E-score” value was 0.313. In the case of CCGGAGAG, the “PBM E-score” value is reported as 0.253. CCAACTCA was tested, and the “PBM E-score” value was -0.0222. With AGCGGAGG the “PBM E-score” value was -0.201. With CCACCGGA the “PBM E-score” value was 0.362. With TCCCCCGA the “PBM E-score” value was -0.141. In the case of GAATTCGA, the “PBM E-score” value is reported as 0.0801. With ACAGTCCG the “PBM E-score” value was 0.312. In the case of GATTCGGA, the “PBM E-score” value is reported as 0.385. CACTTTAA was tested, and the “PBM E-score” value was 0.157. For GGAACTCA, the “PBM E-score” value was -0.0534. For AGATCGGA, the “PBM E-score” value was 0.348. For AAGTGATT, the “PBM E-score” value was 0.237. TAGTCGCA was tested, and the “PBM E-score” value was -0.0489. For AGGATCGC, the “PBM E-score” value was -0.214. For AAGCCAAC, the “PBM E-score” value was 0.118. With ACTCGGAA the “PBM E-score” value was 0.323. For CCCCCGGA, the “PBM E-score” value was 0.0624. In the case of TACTAAAA, the “PBM E-score” value is reported as 0.207. With GCATTAAA the “PBM E-score” value was 0.0763. For CTCGGAAA, the “PBM E-score” value was 0.19. In the case of GTAACGCA, the “PBM E-score” value is reported as 0.021. For ATCCGACA, the “PBM E-score” value was 0.0788. In the case of GAGCTACA, the “PBM E-score” value is reported as -0.127. GGCCGGTA was tested, and the “PBM E-score” value was 0.0132.
